Records with an inconclusive call do not appear. Activity calls are given as the source filed them. Unless noted, calls follow the shape of the full dose curve.
Key:
[1] = Cell Viability - BJ (AID 421); settings: BJ fibroblast viability, qHTS;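 also: potency is read from the fitted curve at half-maximal effect; cells exposed to compound for 40 hours at 37 °C before readout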
Method in brief: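 Quantitative HTS: ATP depletion in BJ cells after 40 hr compound exposure in complete culture medium, detected with CellTiter-Glo; AC50 from standard Hill fits.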

[2] = Cell Viability - Hek293 (AID 427;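 active = compounds whose dose-response curve shows a full or clear partial loss of cell viability, called from curve shape rather than a numeric limit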;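 also: potency is read from the fitted curve at half-maximal effect; cells exposed to compound for 40 hours at 37 °C before reading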); settings: qHTS
Method in brief: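 AC50 values derive from Hill-modelled concentration-response of ATP-based luminescence, normalized between DMSO-only and 100 uM tamoxifen controls. Cells were exposed in complete culture medium for 40 hr at 37 °C before detection.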

[3] = Cell Viability - HepG2 (AID 433); settings: qHTS;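 also: potency is read from the fitted curve at half-maximal effect; potency for ATP loss meaning cytotoxicity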
Method in brief: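 HepG2 hepatocellular carcinoma cells (1500/well) were treated with compounds for 40 h at 37 °C in complete medium; intracellular ATP was read by CellTiter-Glo luminescence. Data were normalized to DMSO and 100 uM tamoxifen, and AC50 came from Hill fits.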

[4] = Cell Viability - SK-N-SH (AID 435); settings: SK-N-SH neuroblastoma cell viability qHTS;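 also: potency is read from the fitted curve at half-maximal effect; compound exposure lasted 40 h at 37 °C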
Method in brief: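 SK-N-SH human neuroblastoma cells (1500/well) were exposed to compounds in complete medium for 40 h at 37 °C, and intracellular ATP was then measured by CellTiter-Glo luminescence. AC50 was taken from Hill fits, normalized to DMSO and 100 uM tamoxifen.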

[5] = target: Mitogen-activated protein kinase 10 (Mus musculus) (UniProt Q61831); assay: JNK3 AlphaScreen Assay (AID 530; active = well fitted curve in either direction with a large enough effect, not every such curve was filed as active;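 also: kinase came from lysate of stimulated human HepG2 cells; signal reports phosphorylation of biotinylated GST-cJun 1-79 at Ser73 with 10 µM ATP; % is scaled to controls: 0 for no effect and ±100 for the full control effect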); settings: JNK3 lysate, c-Jun phosphorylation; series mostly up to 57.1 µM
Method in brief: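 qHTS format: compounds tested as titrations against IL-1beta/TNF-alpha-activated HepG2 lysate JNK3 with biotin-GST-cJun substrate and 10 uM ATP at room temperature. Loss of anti-phospho-cJun AlphaScreen signal indicates inhibition.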

[6] = Cell Viability - N2a (AID 540; active = well fitted curve in the direction sought with a large enough effect; an effect the other way counts as inactive or inconclusive;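 also: plate controls were DMSO alone for no effect and tamoxifen control for full effect; nearly all actives have a fitted effect of over 45% in size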); settings: N2a mouse neuroblastoma cell viability; activity change, negative = cytotoxicity: at 92.2 µM (top of the series)
Method in brief: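 Mouse neuroblastoma N2a cells (1500/well) were preincubated 5 hr at 37 °C, then exposed to compounds for 40 hr at 37 °C in complete medium. Viability was read as intracellular ATP by CellTiter-Glo luminescence; AC50 from Hill fits.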

[7] = Cell Viability - NIH 3T3 (AID 541; active = well fitted curve in the direction sought with a large enough effect; an effect the other way counts as inactive or inconclusive;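 also: plate controls were DMSO alone for no effect and tamoxifen positive control for full effect; nearly all actives have a fitted effect of over 25% in size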); settings: NIH 3T3 cell viability, qHTS; activity change, negative = cytotoxicity: at 92.2 µM (top of the series)
Method in brief: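 NIH 3T3 mouse embryo fibroblasts (1000 cells/well) were plated in complete medium and treated with compound for 40 hr at 37 °C. Viability was read as intracellular ATP by CellTiter-Glo luminescence; AC50 values came from Hill-equation fits of concentration-response data.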

[8] = Cell Viability - MRC5 (AID 434); settings: MRC5 lung fibroblast viability, qHTS;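 also: potency is read from the fitted curve at half-maximal effect; potency reflects cytotoxicity seen as loss of intracellular ATP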
Method in brief: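 MRC5 normal human lung fibroblasts, 1500 cells/well, exposed to compound for 40 hr at 37 C. Cellular ATP was read by CellTiter-Glo luminescence; data normalized to DMSO and 100 uM tamoxifen, with AC50 from Hill fits.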

[9] = Cell Viability - HUV-EC-C (AID 542; active = well fitted curve in the direction sought with a large enough effect; an effect the other way counts as inactive or inconclusive; also: % is scaled to controls: 0 for no effect and ±100 for the full control effect; nearly all actives have a fitted effect of over 35% in size); settings: HUV-EC-C endothelial cell viability, qHTS; series mostly up to 92.2 µM
Method in brief: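 HUV-EC-C normal human vascular endothelial cells, 1000 cells/well, pre-incubated 5 hr at 37 °C, then exposed to compounds for 40 hr at 37 °C in complete medium. Viability measured as intracellular ATP by CellTiter-Glo luminescence; AC50 from Hill fits.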

CNC(=O)c1ccccc1
inactive: Potency [1] > 92 µM | Potency [2] > 92 µM | Potency [3] > 92 µM | Potency [4] > 92 µM | outcome [5] | activity change, negative = cytotoxicity [6] -4.58% | Potency [7]

Oc1cccc(Nc2ccccc2)c1
inactive: Potency [1] > 92 µM | Potency [2] > 92 µM | Potency [3] > 92 µM | Potency [4] > 92 µM | outcome [5] | activity change, negative = cytotoxicity [6] -16.5% | Potency [7]

Cc1ccc2ncccc2c1
inactive: Potency [1] > 92 µM | Potency [2] > 92 µM | Potency [3] > 92 µM | Potency [8] > 92 µM | Potency [4] > 92 µM | outcome [5] | activity change, negative = cytotoxicity [6] 3.92% | Potency [7] | Potency [9]

C=CCCCCCCC=C
inactive: Potency [1] > 92 µM | Potency [2] > 92 µM | Potency [8] > 92 µM | Potency [4] > 92 µM | outcome [5] | activity change, negative = cytotoxicity [6] -4.21%

CC(=C/C=C/C(C)=C/C=C/C=C(C)/C=C/C=C(C)/C=C/C(=O)O)/C=C/C(=O)O
inactive: Potency [1] > 92 µM | Potency [2] > 92 µM | Potency [3] > 92 µM | Potency [8] > 92 µM | Potency [4] > 92 µM | outcome [5] | activity change, negative = cytotoxicity [6] -0.984% | Potency [9]

C[C@@H]1O[C@@H](O[C@@H]2[C@@H](O)[C@H](OCCc3ccc(O)c(O)c3)O[C@H](CO[C@@H]3O[C@H](CO)[C@@H](O)[C@H](O)[C@H]3O)[C@H]2OC(=O)/C=C/c2ccc(O)c(O)c2)[C@H](O)[C@H](O)[C@H]1O
inactive: Potency [1] > 92 µM | Potency [2] > 92 µM | Potency [8] > 92 µM | Potency [4] > 92 µM | outcome [5] | activity change, negative = cytotoxicity [6] -12.1% | Potency [7] | Potency [9]

O=C(O)/C=C/C(=O)O
inactive: Potency [1] > 92 µM | Potency [2] > 92 µM | Potency [3] > 92 µM | Potency [4] > 92 µM | outcome [5] | activity change, negative = cytotoxicity [6] 4.39% | Potency [9]

O=C(O)CCSSCCC(=O)O
inactive: Potency [1] > 92 µM | Potency [2] > 92 µM | Potency [3] > 92 µM | Potency [8] > 92 µM | Potency [4] > 92 µM | outcome [5] | activity change, negative = cytotoxicity [6] 1.39% | Potency [7] | Potency [9]

C=CCCC
inactive: Potency [1] > 92 µM | Potency [2] > 92 µM | Potency [3] > 92 µM | Potency [8] > 92 µM | Potency [4] > 92 µM | outcome [5] | activity change, negative = cytotoxicity [6] 1.78% | Potency [7]

Nc1cc(Cl)c([N+](=O)[O-])cc1O
inactive: Potency [1] > 92 µM | Potency [2] > 92 µM | Potency [3] > 92 µM | Potency [8] > 92 µM | Potency [4] > 92 µM | outcome [5] | Potency [9]
active: activity change, negative = cytotoxicity [6] -99.1%
